# Screening results: PubChem, several laboratories
# Only some compounds are listed: those with a hit (about 3.8% of all), similar ones and a draw of the others.
# TIM10 inh – growth inhibitors of TIM10 yeast strain | 1.4% of 330,000 active | S. cerevisiae TIM10 strain growth, BacTiter-Glo luminescence, 24 h | inhibition, % at 10 µM | AID 463195;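 active means inhibition of 40% or more at the single tested concentration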;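 further: wild-type TIM10 isogenic control strain grown at permissive 25 °C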
# B2AR ag – human beta-2 adrenergic receptor agonism by FAP. P07550. response, % (no concentration beside the values). 0.43% of 340,000 active. Am2.2-beta2AR cells, FAP receptor internalization, flow cytometry. AID 504454;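 active means response above a set limit, near 3 SD of response in nonfluorescent compounds, cut at about 42% in these data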
# Target sequence (P07550 whole entry, looked up): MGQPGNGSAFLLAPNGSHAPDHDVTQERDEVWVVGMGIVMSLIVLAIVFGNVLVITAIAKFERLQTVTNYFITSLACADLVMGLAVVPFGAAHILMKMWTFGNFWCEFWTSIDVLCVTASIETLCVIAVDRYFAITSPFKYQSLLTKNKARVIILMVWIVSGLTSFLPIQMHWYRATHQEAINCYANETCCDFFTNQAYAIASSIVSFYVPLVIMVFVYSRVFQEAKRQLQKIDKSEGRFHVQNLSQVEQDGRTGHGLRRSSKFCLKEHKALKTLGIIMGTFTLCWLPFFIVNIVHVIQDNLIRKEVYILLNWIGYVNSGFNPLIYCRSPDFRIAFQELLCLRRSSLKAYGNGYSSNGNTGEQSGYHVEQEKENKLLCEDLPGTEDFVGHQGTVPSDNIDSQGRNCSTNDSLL
# tim23-1 inh – inhibits growth of tim23-1 mutant yeast. 1.3% of 330,000 active. S. cerevisiae tim23-1 growth, BacTiter-Glo luminescence, 24 h. inhibition, % at 20 µM;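 active means growth inhibition of the mutant yeast at or above 50%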;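 further: temperature-sensitive mutant grown at 25 °C; plate controls were DMSO-treated mutant yeast for no effect and medium wells lacking yeast for full effect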
# PfHsp90 yeast 2 – inhibits growth of yeast expressing Plasmodium falciparum Hsp90. S. cerevisiae expressing PfHsp90, BacTiter-Glo ATP, 48 h; yeast lacking PDR1 and PDR3 efflux regulators. 0.32% of 310,000 active. AID 504621. inhibition, % at 9.4 µM;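 active means every replicate shows inhibition above about 80%, whatever the replicate mean, limit read from the data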;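 further: 0% = DMSO neutral controls and 100% = 20 µM radicicol positive controls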
# tim10-1 inh – tim10-1 yeast growth inhibition | S. cerevisiae tim10-1 ts strain growth, BacTiter-Glo, 24 h | inhibition, % at 20 µM | 2.2% of 330,000 active;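 active means inhibition of at least 40%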;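 further: mutant grown at 25 °C; 0% = DMSO wells with yeast and 100% = wells holding no yeast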
# Beta2AR ag CP1 – agonists of human beta-2 adrenergic receptor; shares compounds with B2AR ag; Am2.2-beta2AR cells, FAP surface receptor, flow cytometry; active compounds read low; percent response (surface receptor), % at 10 µM; 25% of 1,100 active;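 active means surface receptor percent response at or below 58%, roughly 3 SD from nonfluorescent compounds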
# FAP fluor counter – fluorescence artifact in beta-2AR agonist FAP counterscreen | shares compounds with B2AR ag | 1,100 tested, under 10 active | calls only at 10 µM | Am2.2 cells, FAP fluorogen flow cytometry; active compounds read low;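 active means percent response below a set limit in fluorescence channel 1 and below 50% in channel 8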
# The depositor's hits bear a star; i = inactive; · = no result shown.
SMILES,TIM10 inh,B2AR ag,tim23-1 inh,PfHsp90 yeast 2,tim10-1 inh,Beta2AR ag CP1,FAP fluor counter
CCn1nc(NS(=O)(=O)c2ccc(NC(C)=O)cc2)c2cc3ccccc3nc21,9.3,52.9*,8.0,-27.4,-7.3,100.6,i
O=C(c1cccc(S(=O)(=O)N2CCc3ccccc32)c1)N1CCN(c2ccccc2)CC1,-14.4,5.2,14.8,-2.6,12.2,·,·
Cc1ccc(NC(=O)CN2C(=O)/C(=C3\SC(=S)N(C4CCS(=O)(=O)C4)C3=O)c3ccccc32)cc1 (centres undefined),·,48.8*,·,-2.5,·,82.7,i
COc1cccc(-c2sc3ccc(OC)cc3c2C#CC2(O)CCCCC2)c1,13.0,-0.6,17.1,-1.2,14.8,·,·
CCc1cc(C(=O)NCC(c2ccco2)N2CCCCC2)sc1C (centres undefined),3.6,-7.4,-6.7,·,10.6,·,·
COc1ccc(NC(=O)CSc2nnc(-c3cccs3)n2N)cc1S(N)(=O)=O,-0.5,2.9,4.2,12.1,15.4,·,·
Cc1cc2c(cc1C)C(=O)C(Br)=C(N)C2=O,·,7.3,·,·,·,·,·
O=c1c2cc(Cl)ccc2nc(-c2ccccc2Cl)n1O,-9.1,0.1,-7.4,0.5,11.7,·,·
CC(=O)C(Cc1ccccc1)NC(=O)COc1ccc2c(c1)OCO2 (centres undefined),-15.0,-4.7,-2.0,-1.4,-11.2,·,·
O=[N+]([O-])c1cccc(/C=N/n2c(C3CCCCC3)n[nH]c2=S)c1,15.8,-8.2,26.2,-1.2,26.0,·,·
O=S(=O)(Nc1ccc(S(=O)(=O)N2CCCC2)cc1)c1ccc(F)cc1F,2.2,6.1,7.6,·,-2.8,·,·
COc1ccc(Cl)cc1NC(=O)COc1ccc(S(=O)(=O)N2CCOCC2)cc1C,-12.4,0.4,-4.4,-10.4,4.8,74.9,i
O=C(NC1CCN(Cc2ccccc2)CC1)c1cc(S(=O)(=O)N2CCOCC2)ccc1Cl,·,-13.0,·,·,·,·,·
COc1ccc(OC)c(C(=O)NC(CC(N)=O)c2ccc(N3CCN(c4ccccc4)CC3)c([N+](=O)[O-])c2)c1 (centres undefined),14.2,-4.1,-1.9,3.4,-28.7,·,·
[N-]=[N+]=NC[C@H](Cc1ccccc1)N1CC[C@@H](O)CCC1=O,-7.1,-7.4,7.7,-13.9,-1.8,·,·
COc1cc(-c2cccs2)cc(=O)c2c(C)oc(C)c12,-0.8,-12.2,7.0,-1.5,5.5,112.3,i
COc1ccccc1OC(=O)c1cc2ccccc2oc1=O,-3.6,-14.1,26.1,-4.6,8.1,·,·
O=C1NCC(Nc2ccc(Br)cc2)C(=O)N1 (centres undefined),·,-0.3,·,33.5,·,·,·
CCN(C(=O)CSc1n[nH]c(-c2ccc(OC)cc2)n1)c1c(N)n(Cc2ccccc2)c(=O)[nH]c1=O,·,-17.9,·,-7.6,·,·,·
O=C(NCCNc1ccc([N+](=O)[O-])cc1)c1ccccc1Br,-24.8,46.1*,-15.7,-17.7,-12.1,105.0,i
O=C(Nc1ccc2oc(-c3ccncc3)nc2c1)c1ccc2c(c1)OCO2,-24.6,14.9,-24.1,-22.0,-20.8,100.6,i
CC(=O)c1ccc(NC(=O)CSc2n[nH]c(-c3cccnc3)n2)cc1,3.9,-3.6,-1.3,22.1,-3.0,·,·
N=c1n(CC(=O)c2ccc([N+](=O)[O-])cc2)c2ccccc2n1Cc1ccccc1,-9.5,98.0*,0.5,0.3,13.8,39.9*,i
CCCC(=O)N1CCN(c2ccc(NC(=O)c3ccc(Br)o3)cc2)CC1,9.6,5.7,10.6,3.5,18.5,100.8,i
CCOC(=O)c1c(N)sn(-c2ccccc2)c1=S,-5.1,-2.3,7.7,8.2,2.8,·,·
SMILES,TIM10 inh,B2AR ag,tim23-1 inh,PfHsp90 yeast 2,tim10-1 inh,Beta2AR ag CP1,FAP fluor counter
O=C(COC(=O)CNC(=O)c1cccc([N+](=O)[O-])c1)NCc1ccco1,5.9,-1.1,10.7,3.8,-3.7,·,·
COc1cc(C)c2c(c1OC)C(=O)CC2,·,-9.3,·,4.9,·,·,·
CC1CC(C)CN(S(=O)(=O)c2ccc(C(=O)NCCCn3ccnc3)cc2)C1 (centres undefined),2.2,55.2*,-6.0,15.0,6.4,105.6,i
CCOc1ccc(NC(=O)Nc2ccc3c(c2)nnn3C)cc1,11.1,59.9*,9.0,11.5,10.6,101.3,i
O=C(Nc1ccc2oc(-c3ccncc3)nc2c1)c1ccc2c(c1)OCCO2,-6.5,73.3*,-40.0,-31.5,-14.2,90.3,i
Cc1ccc2nc(NC(=O)C3CCN(S(=O)(=O)c4cccc5nsnc45)CC3)sc2c1,30.5,24.1,-7.8,-17.0,9.7,·,·
CC1C[C@@]2(NC(=O)NC2=O)C(C)CN1C (some centres undefined),-5.8,46.2*,-5.8,-11.4,1.4,108.1,i
CC1(C)Cc2c(c(N3CCCC3)nc3sc4c(N5CCN(CCO)CC5)ncnc4c23)CO1,27.8,71.1*,24.5,1.8,19.8,46.4*,i
CCSc1nc2nccnc2c(=O)[nH]1,·,2.4,·,·,·,·,·
COc1cc(CNCCO)cc(Cl)c1OCc1ccccc1Cl,9.1,48.1*,16.5,-30.2,10.6,99.2,i
Cc1ccc(NC(=O)Cn2c3ccc(F)cc3c3nc4n(c(=O)c32)CCS4)cc1F,5.8,-3.3,7.9,-0.3,28.6,·,·
CCCN(CCC)C(=O)c1ccc2nc(-c3ccc(OC)c(OC)c3)c(-c3ccc(OC)c(OC)c3)nc2c1,27.8,43.0*,0.1,3.0,4.9,123.5,i
Cc1ccc(OCC(O)Cn2c(=N)n(Cc3ccccc3)c3ccccc32)cc1 (centres undefined),20.8,54.6*,6.7,·,28.3,16.9*,i
O=C(O)c1ccc(NC(=S)NC(=O)c2ccc(-c3ccc(Br)cc3)o2)cc1,·,0.0,·,·,·,·,·
CCOC(=O)N/N=C/c1cn(CCCOc2ccccc2)c2ccccc12,0.1,-9.4,16.1,-53.9,7.1,·,·
CSc1ccc(S(=O)(=O)N2CCC(C(=O)NCC3CCCO3)CC2)cc1 (centres undefined),1.1,155.2*,11.6,9.1,7.5,107.7,i
COc1ccc(NC(=O)c2cccs2)cc1,3.5,-13.9,9.6,-1.3,-15.8,·,·
CCn1nc(NS(=O)(=O)c2ccc([N+](=O)[O-])cc2)c2cc3ccccc3nc21,10.9,64.1*,8.7,-5.7,2.0,118.3,i
N=c1n(CCO)c2ccccc2n1Cc1ccc(Cl)cc1,-4.4,2.4,-3.5,25.2,-16.6,·,·
CCOC(=O)[C@H]1[C@H]2COc3ccc(Br)cc3[C@@H]2N2C(=O)c3ccc(Cl)cc3NC(=O)[C@@]12C,2.6,6.1,15.0,24.1,8.7,·,·
Cc1nc([N+](=O)[O-])c(Br)n1Cc1ccc(Cl)c(Cl)c1,·,57.6*,·,-58.4,·,95.6,i
